This note sets out measurements from PubChem BioAssay (NCI).

About 83,000 compounds went through this panel and 20% of them were active in at least one assay; those are over-represented in the sample as a whole.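 For each line, cells grew in 96-well plates with the test compound present at a single concentration for 48 hours.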 Values without a mark were called inactive. Active and inactive are the calls of the source. The calls were made as follows: active = growth percent below 10; inactive = the rest.

The test relates to T-47D breast. Put plainly: NCI-60 one-dose screen, 48 h (100 = growth as untreated, 0 = no growth, -100 = all killed). The following applies: 10 µM unless noted.
With `CCOC(=O)c1cnc2c(-c3ccc(Cl)c(Cl)c3)cnn2c1`, the growth is 86.2%.

On to `CCCc1[nH]c(-c2cc(N)ccc2Cl)c2c1C(=O)CCCC2`, for which the growth was 75.7%.

Regarding `O=C(Nc1ccc(N=Cc2c(O)[nH]c3ccccc23)cc1)Nc1ccc(S(=O)(=O)Nc2ncccn2)cc1`, the growth is 92.2%.

With `Cc1ccc(NC(=O)Nc2nc3ccc([N+](=O)[O-])cc3s2)cc1`, the growth was -22.3% (active).

With `COc1ccc(C2C(C#N)=C(/N=C/c3ccc(Cl)cc3)Oc3c2sc2c(C)cccc32)cc1` (stereo not drawn), the growth is 17.9%.

Turning to `Cc1ccc2c(n1)C(=O)C(Cl)=C(Nc1ccc(C(F)(F)F)cc1)C2=O`, the growth is -25.5% (active).

For `Brc1cc(-c2cc(-c3ccc4c(c3)OCCO4)[nH]n2)cs1`, the growth is 38.5%.

Regarding `CN(C)c1cccc2c(S(=O)(=O)Nc3cccc(-c4csc(NC(=O)CCCCCN5CCN(CCO)CC5)n4)c3)cccc12`, the growth is 82.7%.

`CC1=C(C)C(=O)C(Nc2cccc(C(=O)OC(C)(C)C)c2)=CC1=O`: the growth is 65%.

`C=C(C)[C@@H]1CC[C@]2(C(=O)O)CC[C@]3(C)[C@H](CC[C@@H]4[C@@]5(C)C/C(=C/c6ccccn6)C(=O)C(C)(C)[C@@H]5CC[C@]43C)[C@@H]12`: the growth was 19%.

Turning to `Nc1ccc(Nc2ncnc3sc4c(c23)CCN(Cc2ccccc2)C4)cc1`, the growth was 102%.

Consider `Cc1ccsc1[C@H]1c2[nH]c3ccccc3c2C[C@H]2C(=O)N(CCCCCCC(=O)NO)CC(=O)N12`, for which the growth is 57.6%.

Consider `C=C(C)[C@@H]1CC[C@]2(COCCCNCCCN)CC[C@]3(C)[C@H](CC[C@@H]4[C@@]5(C)CC[C@H](O)C(C)(C)[C@@H]5CC[C@]43C)[C@@H]12`, for which the growth is -53.3% (active).
